Source: PubChem BioAssay (NCI)
Compounds without any hit were thinned out: in the full panel of roughly 79,000, 15% have a hit. Active and inactive are the calls of the source. Cut-off read from the data, not from the text of the source: active = growth inhibition above about 70%; inactive = the rest.

Legend:
[1] = NCI Yeast Anticancer Drug Screen. Data for the rad52 strain (AID 147);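 note: 0% = growth of vehicle-treated control cultures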; conditions: S. cerevisiae rad52 mutant growth inhibition, hits give high values
How it was run: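 Here a repair-compromised yeast strain receives each compound; its growth is then quantified and normalised to vehicle-only controls.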

[2] = NCI Yeast Anticancer Drug Screen. Data for the wt1 strain (AID 149);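 note: 0% = growth of vehicle-treated wt1 cultures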; conditions: S. cerevisiae wt1 strain (SPY 50644) growth inhibition, hits give high values
How it was run: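 Growth inhibition read against vehicle controls after compound exposure of the wt1 yeast strain.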

[3] = NCI Yeast Anticancer Drug Screen. Data for the rad50EPP+ strain (AID 151);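 note: 0% = growth of vehicle-treated control cultures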; conditions: S. cerevisiae rad50 mutant strain, hits give high values
How it was run: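 Read-out is yeast growth inhibition relative to vehicle; cells used were the rad50EPP+ strain.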

[4] = NCI Yeast Anticancer Drug Screen. Data for the mgt1 strain (AID 153); conditions: S. cerevisiae mgt1 mutant growth inhibition, hits give high values
How it was run: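 Measured: inhibition of mgt1 yeast growth by compound, normalized to vehicle-treated cultures.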

[5] = NCI Yeast Anticancer Drug Screen. Data for the rad50 strain (AID 155);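 note: 0% = growth of vehicle-only cultures of the same strain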; conditions: S. cerevisiae rad50 strain growth inhibition, hits give high values
How it was run: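 Readout: growth inhibition relative to vehicle-treated cultures. Compound exposure was carried out in a genetically defined yeast strain deficient in DNA damage repair.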

[6] = NCI Yeast Anticancer Drug Screen. Data for the mec2-1 strain (AID 157); conditions: S. cerevisiae mec2-1 strain, hits give high values
How it was run: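 Using mec2-1 yeast: add compound, measure growth, express inhibition versus vehicle-treated cultures.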

[7] = NCI Yeast Anticancer Drug Screen. Data for the rad14 strain (AID 159);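 note: 0% = growth of vehicle-treated control cultures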; conditions: S. cerevisiae rad14 strain growth inhibition, hits give high values
How it was run: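 Growth inhibition vs vehicle controls; genetically altered yeast strain (DNA damage repair defect) treated with test compounds.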

[8] = NCI Yeast Anticancer Drug Screen. Data for the sgs1 mgt1 strain (AID 161);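 note: 0% = growth of cultures given vehicle only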; conditions: S. cerevisiae sgs1 mgt1 strain, hits give high values
How it was run: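 Yeast cells carrying a defined DNA-repair defect were exposed to test compounds. Growth inhibition was measured relative to vehicle-treated controls.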

[9] = NCI Yeast Anticancer Drug Screen. Data for the CLN2oe strain (AID 163);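 note: 0% = growth of vehicle-only control cultures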; conditions: S. cerevisiae CLN2oe strain, hits give high values
How it was run: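 Whole-cell yeast growth assay. A strain engineered for altered cell-cycle control received compound, and inhibition relative to vehicle-treated cultures was recorded.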

[10] = NCI Yeast Anticancer Drug Screen. Data for the cln2 rad14 strain (AID 165);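 note: 0% = growth equal to vehicle treated cultures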; conditions: S. cerevisiae cln2 rad14 strain, hits give high values
How it was run: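 Yeast strain cln2 rad14, bearing defects in cell cycle control and DNA repair, serves as the test system; values reflect growth inhibition compared with vehicle.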

[11] = NCI Yeast Anticancer Drug Screen. Data for the bub3 strain (AID 167); conditions: S. cerevisiae bub3 mutant strain, hits give high values
How it was run: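 Readout: yeast growth inhibition, expressed relative to vehicle-only wells. The test organism is a mutant strain from a panel with lesions in DNA repair or checkpoint genes.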

[12] = NCI Yeast Anticancer Drug Screen. Data for the wt2 strain (AID 169);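 note: 0% = growth of vehicle-treated yeast cultures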; conditions: S. cerevisiae wt2 strain growth inhibition, hits give high values
How it was run: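 Treated yeast vs. vehicle-treated yeast: growth inhibition determined.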

[13] = NCI Yeast Anticancer Drug Screen. Data for the mlh1 strain (AID 171);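 note: 0% = growth of vehicle-treated control cultures of the same strain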; conditions: S. cerevisiae mlh1 strain growth inhibition, hits give high values
How it was run: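 A yeast strain with a defined genetic lesion serves as the test organism. Cultures receive compound or vehicle, and growth is measured.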

[14] = NCI Yeast Anticancer Drug Screen. Data for the sgs1 strain (AID 173);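 note: 0% = growth of vehicle-only control cultures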; conditions: S. cerevisiae sgs1 mutant, hits give high values
How it was run: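 A genetically defined yeast mutant is incubated with the test compound, and its growth is compared to that of the same strain given vehicle.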

[15] = NCI Yeast Anticancer Drug Screen. Data for the mlh1 rad18 strain (AID 175); conditions: S. cerevisiae mlh1 rad18 strain growth inhibition, hits give high values
How it was run: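 Steps: expose repair-defective yeast to compound; measure growth; express inhibition against vehicle-treated controls.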

[16] = NCI Yeast Anticancer Drug Screen. Data for the rad18 strain (AID 177); conditions: S. cerevisiae rad18 mutant growth inhibition, hits give high values
How it was run: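 Measured value is growth inhibition of a yeast strain bearing a DNA repair alteration, referenced to vehicle-treated cells.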

[17] = at 5.0 µM (retest, dose inferred, filed as 0.5)
[18] = at 50.0 µM (retest, dose inferred, filed as 5.0)

Measured: growth inhibition

CC1(C)C(O)OC(O)C1(C)C (stereo not drawn)
inactive: [1]; at 1.2 µM 0% | [1]; at 3.7 µM 0% | [1]; at 11.0 µM 2% | [1]; at 33.0 µM 7% | [1]; at 100.0 µM 30% | [2]; at 1.2 µM 0% | [2]; at 3.7 µM 0% | [2]; at 11.0 µM 4% | [2]; at 33.0 µM 2% | [2]; at 100.0 µM 8% | [3]; at 1.2 µM 0% | [3]; at 3.7 µM -1% | [3]; at 11.0 µM 2% | [3]; at 33.0 µM 1% | [3]; at 100.0 µM 12% | [4]; at 1.2 µM -1% | [4]; at 3.7 µM -1% | [4]; at 11.0 µM 2% | [4]; at 33.0 µM 16% | [4]; at 100.0 µM 10% | [5]; at 1.2 µM -1% | [5]; at 3.7 µM -2% | [5]; [17] 15% | [5]; at 11.0 µM 0% | [5]; at 33.0 µM 5% | [5]; [18] 8% | [5]; at 50.0 µM 69% | [5]; at 100.0 µM 25% | [6]; at 1.2 µM 0% | [6]; at 3.7 µM 2% | [6]; [17] 1% | [6]; at 11.0 µM 2% | [6]; at 33.0 µM 6% | [6]; [18] -10% | [6]; at 50.0 µM 29.4% | [6]; at 100.0 µM 23% | [7]; at 1.2 µM -2% | [7]; at 3.7 µM -2% | [7]; at 11.0 µM 0% | [7]; at 33.0 µM 3% | [7]; at 100.0 µM 22% | [8]; [17] -9% | [8]; [18] 14% | [8]; at 50.0 µM 58.5% | [9]; at 1.2 µM -10% | [9]; at 3.7 µM -3% | [9]; at 11.0 µM 0% | [9]; at 33.0 µM -5% | [9]; at 100.0 µM 3% | [10]; [17] 32% | [10]; [18] 7% | [10]; at 50.0 µM 24.4% | [11]; at 1.2 µM -7% | [11]; at 3.7 µM -7% | [11]; [17] -8% | [11]; at 11.0 µM -6% | [11]; at 33.0 µM -8% | [11]; [18] -13% | [11]; at 50.0 µM 37.4% | [11]; at 100.0 µM -6% | [12]; at 1.2 µM -1% | [12]; at 3.7 µM 1% | [12]; at 11.0 µM 5% | [12]; at 33.0 µM 5% | [12]; at 100.0 µM 10% | [13]; at 1.2 µM 0% | [13]; at 3.7 µM -1% | [13]; at 11.0 µM 4% | [13]; at 33.0 µM 6% | [13]; at 100.0 µM 18% | [14]; at 1.2 µM 1% | [14]; at 3.7 µM 5% | [14]; at 11.0 µM 11% | [14]; at 33.0 µM 25% | [14]; at 100.0 µM 63% | [15]; [17] 3% | [15]; [18] 56% | [15]; at 50.0 µM 60.8% | [16]; at 1.2 µM -1% | [16]; at 3.7 µM 2% | [16]; at 11.0 µM 13% | [16]; at 33.0 µM 31%
active: [16]; at 100.0 µM 77%
